The panel holds about 79,000 compounds, 15% with a hit somewhere; the sample as a whole holds those more often. Unmarked numbers belong to inactive results. Calls of active or inactive are those of the source. No stated cut-off is given here; in the data, active means growth inhibition above about 70%; inactive means the rest.
Key:
[1] = NCI Yeast Anticancer Drug Screen. Data for the rad50 strain (AID 155);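 further: 0% = growth of vehicle-only cultures of the same strain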; conditions: S. cerevisiae rad50 strain growth inhibition; at 50.0 µM; active compounds read high
Outline: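 Genetically altered yeast (DNA repair pathway); compound treatment; growth inhibition vs vehicle ctrl.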

[2] = NCI Yeast Anticancer Drug Screen. Data for the mec2-1 strain (AID 157); conditions: S. cerevisiae mec2-1 strain, at 50.0 µM, active compounds read high
Outline: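 Using mec2-1 yeast: add compound, measure growth, express inhibition versus vehicle-treated cultures.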

[3] = NCI Yeast Anticancer Drug Screen. Data for the sgs1 mgt1 strain (AID 161);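 further: 0% = growth of cultures given vehicle only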; conditions: S. cerevisiae sgs1 mgt1 strain, at 50.0 µM, active compounds read high
Outline: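 Growth of a repair-deficient yeast mutant was monitored after compound treatment and expressed as inhibition relative to vehicle-treated cultures.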

[4] = NCI Yeast Anticancer Drug Screen. Data for the cln2 rad14 strain (AID 165);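 further: 0% = growth equal to vehicle treated cultures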; conditions: S. cerevisiae cln2 rad14 strain, at 50.0 µM, active compounds read high
Outline: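 Yeast strain cln2 rad14, bearing defects in cell cycle control and DNA repair, serves as the test system; values reflect growth inhibition compared with vehicle.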

[5] = NCI Yeast Anticancer Drug Screen. Data for the bub3 strain (AID 167); conditions: S. cerevisiae bub3 mutant strain, at 50.0 µM, active compounds read high
Outline: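 Yeast carrying a defined mutation is treated with each compound, and growth is compared with that of vehicle-exposed cells to give inhibition.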

[6] = NCI Yeast Anticancer Drug Screen. Data for the mlh1 rad18 strain (AID 175); conditions: S. cerevisiae mlh1 rad18 strain growth inhibition; at 50.0 µM; active compounds read high
Outline: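 Steps: expose repair-defective yeast to compound; measure growth; express inhibition against vehicle-treated controls.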

| SMILES | growth inhibition [1] | growth inhibition [2] | growth inhibition [3] | growth inhibition [4] | growth inhibition [5] | growth inhibition [6] |
| --- | --- | --- | --- | --- | --- | --- |
| Nc1ncc([N+](=O)[O-])c(=O)[nH]1 | -29.9% | -14.2% | -1.35% | -4.25% | 0.55% | 26.9% |
| C=C[C@@]1(C)CCC2(O)C(CCC3C2(C)CCC[C@@]3(C)COC(=O)CC(=O)OC)C1 (some centres undefined) | 82.8% (active) | 72.1% (active) | 78% (active) | 60.5% | 76.3% (active) | 79.2% (active) |
| Cc1ccc(C(=O)/C=C\c2ccc(Cl)c(Cl)c2)cc1 | -14.9% | -5.8% | 23.3% | -5.5% | 35.7% | 5.6% |
| CCOC(=O)C1=C(C(C)=O)C(c2ccccc2[N+](=O)[O-])C(C(C)=O)=C(C(=O)OCC)N1 | -7.35% | 10.4% | -9.2% | -6.85% | -9% | 9.25% |
| CC(C)c1nc2c(c(=O)o1)CCS2 | -5.5% | -5.75% | -7.9% | -8.1% | -1.4% | -11.9% |
| Cc1ccc(S(=O)(=O)CC(=O)c2ccc(Br)cc2)cc1 | -2.7% | -21.2% | -16.4% | 4.9% | 6.55% | 8.75% |
| Nc1ccc(C(=O)NCCCC(=O)O)cc1 | -1.85% | 19.2% | -1.75% | 0.85% | -3.75% | -14.6% |
| CCC(CCC(=O)c1ccccc1)[N+](=O)[O-] (centres undefined) | -3.65% | -14.8% | -5.7% | -8.5% | 13.8% | 7.2% |
| Cc1ccc(S(=O)(=O)Nc2nnc(CC(C)C)s2)cc1 | 36.2% | -6.45% | 35.2% | 28.1% | 40.9% | 35.9% |
| COc1ccc(/C=C(\C2=NC(=O)CS2)c2nc3ccccc3[nH]2)cc1 | -0.35% | -4.2% | -20.1% | -3.9% | -20.4% | -24.9% |
| CC(C)(C[NH-])C[NH-].[Cl][Pt+2][Cl] | -22.3% | 13.3% | 20.2% | 18.6% | 16.6% | 87.7% (active) |
| c1ccc(-c2coc(-c3ccccc3)c2)cc1 | -16.2% | -11.8% | -17.6% | -12.2% | -9.35% | -1.9% |
| Nn1c(=O)[nH]c2ncn(Cc3ccccc3)c2c1=O | 4.3% | -21.9% | 9.2% | 16.9% | -3% | 3.35% |
| COc1ccc2cc3n(c2c1)CCc1cc(OC)c(OC)cc1-3 | 13.6% | -10.8% | 5.9% | 23.9% | 3% | 14.2% |
| O=[N+]([O-])c1cccnc1Sc1ccccc1C1=NCCCN1 | -5.55% | -12.3% | -3.45% | 19.9% | -4.2% | -4.1% |
| COc1ccc(CCNc2ncc([N+](=O)[O-])cc2N)cc1OC | 5.15% | -8.75% | -10.8% | -20.9% | 6.25% | 2.75% |
| CC(=O)N1CCN(C=S)CC1 | -16.5% | -9.6% | -5.65% | 15.8% | -4.05% | -15.5% |
| CCCCSCC(NC(=O)/C=C/c1c(C)[nH]c(=O)[nH]c1=O)C(=O)OC (centres undefined) | 16.1% | 20.2% | 31.2% | 22.4% | 7.7% | 28.6% |
| CCOC(=O)CNc1c(OCc2ccccc2)c(=O)c1=O | -8.05% | -10.8% | -18.1% | -3.65% | -16.2% | 5.8% |
| CC(O)CNC(=O)C(C)O (centres undefined) | 11.8% | -27.6% | -25.8% | -5.45% | 8.25% | 7.6% |

| SMILES | growth inhibition [1] | growth inhibition [2] | growth inhibition [3] | growth inhibition [4] | growth inhibition [5] | growth inhibition [6] |
| --- | --- | --- | --- | --- | --- | --- |
| Cc1ccc(S(=O)(=O)N2CC(O)C=Cc3ccccc32)cc1 (centres undefined) | 5.4% | -3.1% | -4.45% | 17.5% | 5.15% | 9.85% |
| CC1(C)/C(=C\C(=O)O)C2CCC1C2 (centres undefined) | 11.4% | 8.3% | 7.5% | -10.8% | -9.1% | 8.75% |
| CCC(CC)(SC(C)C(N)=O)C(C)=O (centres undefined) | 0.35% | 7.4% | -16.3% | -11.3% | 5.75% | 0.6% |
| O=Cc1c(CO)cc(O)c(O)c1O | -12.4% | -0.1% | 16.1% | -30.6% | 2.9% | 6.55% |
| Cc1ncc([N+](=O)[O-])n1CCN(C)CCCCn1ccnc1[N+](=O)[O-] | -0.3% | -1.2% | -5% | -3.75% | 7.7% | -57.9% |
| O=C(Nc1ccccc1)c1cc([N+](=O)[O-])cc([N+](=O)[O-])c1 | 9.25% | 16.4% | 15.3% | -24.6% | 9.55% | 0.05% |
| CC(=O)Nc1ccc(/C=N/NC(=O)COCC(=O)N/N=C/c2ccc(NC(C)=O)cc2)cc1 | 7.8% | 11.1% | 0.15% | 86.3% (active) | -3.2% | -9.65% |
| O=C1NC(=O)C(=NC2C(=O)NC(=O)NC2=O)C(=O)N1 | 6.65% | 29.4% | 31.3% | 1.5% | 26.1% | 19.8% |
| O=C(COc1ccc(Cl)c(Cl)c1)NCc1ccc([N+](=O)[O-])cc1 | 0.35% | 28.2% | 20.9% | -10.7% | 27.8% | 22.9% |
| Nc1c(O)cccc1C(=O)O | -16.2% | -9.9% | -4.45% | 3.95% | 5.1% | -28.7% |
| Cc1ncc(CO)c(/C=N\NC(N)=S)c1O | 9.85% | 4.7% | 8.3% | -48.5% | -39.1% | -7.25% |
| CCOC(=O)C1(C)CCCc2sc(N)c(C#N)c21 (centres undefined) | -42.4% | -7.55% | -11.1% | -6.45% | -14.2% | 5.45% |
| CN(C/C=C/CN(C)C(=S)Nc1ccccc1)C(=S)Nc1ccccc1 | -19.1% | 13.1% | -20.5% | -2.65% | 2.85% | 5.65% |
| O=C1NOCC1NCc1c(O)ccc2ccccc12 (centres undefined) | 19.9% | 13.2% | 33.7% | 26.6% | 17.9% | 23.2% |
| S=c1[nH]c2ccccc2n2cccc12 | 14.9% | -7.15% | 27.4% | 12.8% | -12.3% | 19.2% |
| COc1ccc(C(O)C2CC(=O)NN=C2C)cc1OC (centres undefined) | 8.05% | -0.85% | -3.3% | 6.7% | 8.7% | -1.7% |
| CC(=O)[CH-]C(=O)c1ccccc1.CC(=O)[CH-]C(=O)c1ccccc1.CC[C@H](CCC(C)[C@H]1CCC2[C@@H]3CC=C4C[C@@H]([O-])CC[C@]4(C)C3CC[C@@]21C)C(C)C.CC[C@H](CCC(C)[C@H]1CCC2[C@@H]3CC=C4C[C@@H]([O-])CC[C@]4(C)C3CC[C@@]21C)C(C)C.Cl.[Ti+4] (some centres undefined) | 19% | 3.9% | 23.2% | -11.2% | 27.1% | 5.05% |
| O=c1oc2ccc(Br)cc2cc1-n1nnc2ccccc21 | -0.45% | -6.55% | 2.45% | 0.6% | 15.9% | 5.55% |
| CCOC(=O)C(C(C)=O)C(CC(=O)OC)NC(=O)OCc1ccccc1 (centres undefined) | -24.5% | -21.9% | -60.6% | -57.2% | -32.2% | -35.5% |

Reference: PubChem BioAssay (NCI)
